# Rows were chosen to be rich in hits. Some 1.6% of all compounds tested hit in one or more screens of this group.
# CCHFV vOTU inh – CCHFV vOTU protease inhibitors, primary screen, biochemical, Pep-AMC substrate, fluorescence; AID 651958, 2012; inhibition, % at 11.5 µM; 0.55% of 370,000 active; Crimean-Congo hemorrhagic fever virus L polyprotein viral ovarian tumor (vOTU) protease …; in the data active = inhibition above about 30%; note: 0% = vehicle wells with enzyme and 100% = no enzyme wells
# Sa ugtP lethal – growth inhibition of ugtP-null S. aureus, primary screen, RN4220 ugtP deletion, OD600; 16 h; growth inhibition, % (test concentration not listed); 0.54% of 330,000 active; AID 1259309, 2017; in the data active = growth inhibition above about 68%;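 note: plate controls were untreated wells for no effect and antibiotic for full effect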
# RecA intein inh – Mtb RecA intein splicing inhibitors, primary screen, biochemical, fluorescence, HTS; AID 2221, 2009; cell-free RecA intein splicing; Protein RecA (Mycobacterium tuberculosis (strain ATCC 25618 / H37Rv)), P9WHJ3; 0.75% of 290,000 active; inhibition, % (concentration not given with the values); in the data active = inhibition above about 30%;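 note: 0% = vehicle wells and 100% = reference inhibitor control wells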
# Target sequence (P9WHJ3 whole entry, looked up): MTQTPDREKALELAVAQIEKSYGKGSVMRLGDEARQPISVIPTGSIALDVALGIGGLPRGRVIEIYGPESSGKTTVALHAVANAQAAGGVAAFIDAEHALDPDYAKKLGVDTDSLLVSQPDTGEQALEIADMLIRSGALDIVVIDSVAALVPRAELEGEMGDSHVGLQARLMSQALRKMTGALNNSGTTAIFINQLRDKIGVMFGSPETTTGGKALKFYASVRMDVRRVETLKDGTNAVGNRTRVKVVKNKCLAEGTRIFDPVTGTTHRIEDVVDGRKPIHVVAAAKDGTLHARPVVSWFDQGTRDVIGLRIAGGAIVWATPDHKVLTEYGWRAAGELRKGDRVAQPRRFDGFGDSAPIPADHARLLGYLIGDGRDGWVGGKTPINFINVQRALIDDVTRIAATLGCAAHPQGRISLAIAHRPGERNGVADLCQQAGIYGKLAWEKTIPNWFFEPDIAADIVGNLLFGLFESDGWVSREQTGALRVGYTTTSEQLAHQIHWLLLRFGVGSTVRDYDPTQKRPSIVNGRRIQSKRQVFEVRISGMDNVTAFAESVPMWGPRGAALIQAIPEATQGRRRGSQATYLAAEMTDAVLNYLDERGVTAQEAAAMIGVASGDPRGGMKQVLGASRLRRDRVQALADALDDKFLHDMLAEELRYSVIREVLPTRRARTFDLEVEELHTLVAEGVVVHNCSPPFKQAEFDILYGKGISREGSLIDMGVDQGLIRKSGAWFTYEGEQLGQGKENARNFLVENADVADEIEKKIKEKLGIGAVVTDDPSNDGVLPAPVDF
# Mtb hypoxia inh – PubChem AID 1159583. M. tuberculosis hypoxia-regulated fluorescent reporter, fluorescence. fluorescence inhibition, % (no concentration beside the values). 0.1% of 300,000 active; in the data active = fluorescence inhibition mostly above about 23%, no sharp cut-off; inactive = mostly below about 17%
# RN4220 kill – growth inhibition of S. aureus RN4220, primary screen, OD600; inhibition, % (test concentration not listed); 16 h; AID 1259311, 2017; 0.33% of 330,000 active; in the data active = inhibition above about 85%;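 note: plate controls were untreated cells for no effect and reference antibiotic for full effect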
# BJeLR viability – MLPCN primary cell-based screen for lethality selective to Ras in HRASV12 cells; BJeLR (HRASV12) viability, CellTiter-Glo ATP luminescence, 48 h; inhibition, % (concentration not given with the values); 0.17% of 300,000 active; in the data active = inhibition above about 50%
# Active calls of the source: *; x = not tested or not shown.
SMILES,CCHFV vOTU inh,Sa ugtP lethal,RecA intein inh,Mtb hypoxia inh,RN4220 kill,BJeLR viability
CCN(CC)c1ccc2c(-c3ccc(S(=O)(=O)O)cc3S(=O)(=O)[O-])c3ccc(=[N+](CC)CC)cc-3oc2c1,x,-8.2,1.1,39.0*,-2.9,26.9
COC(=O)C1=C(c2ccc(S(C)(=O)=O)cc2)CC2CCC1N2C(=O)NCCO (configuration not stated),x,-7.3,x,-0.7,5.5,x
CCOc1cccc(C(=O)NC(=S)Nc2ccccc2)c1,7.0,-4.9,2.3,5.5,4.3,-1.9
Cc1nn(C(C)C(=O)NC2C(=O)N3C(C(=O)O)=C(CSc4nnnn4C)CSC23)cc1Cl (configuration not stated),-4.8,98.6*,-1.9,x,99.8*,8.1
Cc1cc(C)n2nc(N)c(N=Nc3ccccc3)c2n1,8.0,19.3,3.0,83.9*,21.5,-10.4
Cc1ccc(NC(=O)/C=C/c2ccc([N+](=O)[O-])s2)cc1,-8.0,x,0.3,x,x,58.6*
O=C(NCc1ccccc1)C1=CC(c2ccc3c(c2)OCO3)CC(OCc2ccc(CO)cc2)O1 (configuration not stated),x,16.4,x,17.5,6.4,x
CC(=O)c1cccc(NC(=O)c2ccc([N+](=O)[O-])o2)c1,0.4,91.0*,-1.9,25.2,43.2,-11.8
O=C(Nc1ccc2oc(-c3ccncc3)nc2c1)c1ccc([N+](=O)[O-])o1,14.3,77.2,1.0,x,99.5*,-4.3
Cc1cccc(NC(=O)/C=C/c2ccc([N+](=O)[O-])s2)c1,0.5,28.9,-4.3,19.5,39.9,82.8*
O=C(O)c1ccccc1O,-1.7,4.3,-2.5,19.4,5.4,-8.7
COc1ccccc1NS(=O)(=O)c1cccc(C(=O)N2CCN(C/C=C/c3ccccc3)CC2)c1,-0.1,6.5,-4.0,-10.4,-7.8,-1.1
CCOc1ccc(/C=C2/SC(=O)NC2=S)cc1,6.6,100.4*,5.4,14.0,66.0,-3.0
COc1ccc(C2c3ccc4ccccc4c3Oc3ncn(CCCN(C)C)c(=N)c32)cc1 (configuration not stated),-3.0,x,11.3,x,x,53.7*
Oc1c(Br)cc(Br)cc1Oc1ccc(Br)cc1Br,x,x,39.2*,x,x,10.3
O=S(=O)(c1ccccc1)[C@@]1(c2ccccc2)CC2ON=C(c3cccc(-c4ccccc4)c3)C2C1 (some centres not stated),x,1.5,x,9.7,-2.1,x
CC(C)[C@@H]1CN=C(N)N1C[C@@H]1CCCN1C[C@H](C)N1C[C@@H](Cc2ccccc2)N(CCc2ccc(Cl)c(Cl)c2)C1=N,x,100.5*,x,x,100.7*,x
CCCCC(CNC)NCC(NCCCCC1CCCCC1)C(C)C (configuration not stated),x,3.5,x,8.6,0.7,x
CC(C)(C)OC(=O)NCCCCC(C(=O)N1CCN(C(=O)OC(C)(C)C)CC1)n1cc(CCC(=O)O)nn1 (configuration not stated),x,-5.0,x,0.5,-2.4,x
CC(=O)OCC1=C(C(=O)O)N2C(=O)C(NC(=O)c3ccc(F)cc3)C2SC1 (configuration not stated),4.3,100.2*,3.3,-4.9,100.0*,-3.7
CCC(C)C(NC(=O)OCc1ccccc1)c1nnc(C(NC(=O)OCc2ccccc2)C(C)CC)o1 (configuration not stated),x,4.0,x,20.9,2.9,x
COc1cc(C=NN=C(N)N)ccc1OCc1ccccc1Cl,x,-28.9,x,-3.9,-13.3,x
COCC=CC1=CC2=CC(=O)C(C)(OC(=O)c3cnc4ccccc4n3)C(=O)C2=CN1c1ccccc1 (configuration not stated),x,4.3,x,11.7,7.5,x
COc1ccc(NC(=O)CSc2ccc(-c3sc(C)nc3C)nn2)cc1,-1.0,-7.4,-2.9,-2.6,1.4,-13.7
COC(=O)[C@]1(C)CC1C(NP(=O)(c1ccccc1)c1ccccc1)c1ccccc1 (some centres not stated),x,3.2,x,-0.8,4.3,x
SMILES,CCHFV vOTU inh,Sa ugtP lethal,RecA intein inh,Mtb hypoxia inh,RN4220 kill,BJeLR viability
COc1ccc(-c2nnc(SCC(=O)c3ccc(C)o3)o2)cc1,-6.8,-12.1,0.2,6.4,8.2,-4.4
Cc1cc(F)ccc1S(=O)(=O)N(C(=O)c1ccncc1)c1ccc(OC(=O)c2ccncc2)cc1,6.8,4.7,30.5*,20.2,4.3,-7.7
Cc1ccc(S(=O)(=O)N2[C@@H](c3ccccc3)C(C(=O)O)=CC[C@H]2c2ccc(Cl)c(Cl)c2)cc1,13.8,x,x,x,x,x
O=c1oc(-c2ccccc2Cl)nc2ccsc12,9.0,-7.1,35.3*,-14.1,1.5,-4.9
CCNc1nc(NC(C)C)nc(NS(=O)(=O)c2ccc(N)cc2)n1,-1.9,12.0,-0.8,0.6,3.4,-1.1
Cc1ccc2c(c1)sc[n+]2Cc1ccccc1,-4.0,99.3*,0.1,12.9,20.8,6.3
CC(C)(C)c1cc(CCC(=O)NCCc2ccccn2)cc(C(C)(C)C)c1O,-15.2,-1.0,1.3,8.5,5.9,-1.3
COCc1[nH]nc2c1C(c1ccccc1F)C(C#N)=C(N)O2 (configuration not stated),17.0,12.5,35.0*,4.2,6.2,-21.2
Cc1ccc(-c2nc(N)sc2-c2ccccc2)cc1C,16.0,95.7*,0.3,16.0,-12.2,-2.6
CCOC(=O)C1Nc2c(F)cc(C)cc2C2c3ccccc3CC12 (configuration not stated),-7.8,6.1,45.0*,6.7,-5.6,-1.4
O=C1Nc2ccc(Br)cc2/C1=C/C(=O)c1ccc2c(c1)OCO2,15.4,29.6,49.2*,9.7,41.0,22.9
COc1ccc(S(=O)(=O)Nc2cccc3c2OC(CN(C)S(=O)(=O)c2ccccc2)C(C)CN(C(C)CO)C3=O)cc1 (configuration not stated),x,-14.6,x,3.5,7.0,x
CCOc1ccc(N=Cc2c(C)[nH]n(-c3nc4ccccc4[nH]3)c2=O)cc1,-2.7,-1.0,0.0,2.6,9.3,64.9*
CCc1ccc(/C=C2/SC(=S)N(CCC(=O)Nc3cccnc3)C2=O)cc1,-0.2,0.8,-2.1,1.1,3.2,101.8*
CC(=NNC(=O)CNC(=O)Cc1ccc(Cl)cc1)c1ccco1,x,15.3,x,-5.8,1.7,x
Cc1cc(C)cc(NC(=O)c2ccc([N+](=O)[O-])o2)c1,17.5,94.1*,-4.4,6.8,93.3*,-14.7

# Assay outcomes from PubChem.
